HT1080 IDH1KD tx – toxicity to HT-1080 IDH1 knockdown cells (counter line) | HT-1080 IDH1 knockdown viability, ATP luminescence, 48 h | Potency, µM (doses to about 46.1 µM), usual class: cytotoxic | 360,000 compounds, 2% hits | AID 686971
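Luminescent ATP read-out (CellTiter-Glo, 10 min at room temperature) after 48 h compound exposure at 37 °C gave viability of IDH1-knockdown HT-1080 cells. Activity was normalised to DMSO and cell-free wells, then fitted as concentration-response curves.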
HT1080NT lethal – kills 2HG-producing HT-1080-NT fibrosarcoma cells. HT-1080-NT fibrosarcoma viability, CellTiter-Glo ATP luminescence, 48 h. 360,000 compounds, 1.6% hits. AID 686970. Potency, µM (top dose mostly 46.1 µM), hits mostly cytotoxic;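 note: NT is the 2HG producing partner of a matched IDH1 knockdown line; nearly all actives have a fitted effect of over 55% in size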
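A 48-hour cytotoxicity screen used HT-1080-NT cells plated 2 hours before compound delivery. ATP-based CellTiter-Glo luminescence measured viability, normalized to DMSO and no-cell controls.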
TDP1 cell CPT – DT40-hTDP1 cell growth loss with CPT; chicken DT40 Tdp1-/-;hTDP1 cells + 20 nM CPT, ATP luminescence, 48 h; Potency, µM (highest dose often 46.2 µM), hits mostly inhibitors; 420,000 compounds, 12% hits; AID 686979; note: nearly all actives have a fitted effect of over 55% in size
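Cell growth measured by CellTiter-Glo luminescence after a minimum 48 h, 37 C compound exposure with 20 nM CPT in Tdp1-knockout DT40 cells stably expressing hTDP1, seeded 400/well; qHTS titration format.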
HepG2 tox – kills HepG2 cells in TGF-b inhibitor counter-screen; 410,000 compounds, 0.76% hits; HepG2 CAGA-GFP viability, ATP luminescence, 18 h; Potency, µM (doses to about 46.1 µM), actives largely listed as cytotoxic
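CellTiter-Glo luminescence gave cytotoxicity after 18 hours at 37 degrees C. The cells were HepG2 CAGA-GFP in 1% FBS DMEM, stimulated with 500 pg/mL TGF-beta after compound addition. %Activity was normalised to no-cell wells (complete cell-killing) and DMSO (no toxicity), and curves were fitted and classified.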
TGFb SMAD3 inh – blocks TGF-b signaling; HepG2 CAGA-GFP TGF-b/SMAD3 reporter, GFP fluorescence, 18 h; TGF-beta stimulated, 500 pg/mL final; Potency, µM (titrated, usually from 46.1 µM), most hits filed as inhibitors; 410,000 compounds, 1.2% hits; note: nearly all actives have a fitted effect of over 65% in size
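Inhibition was scored as loss of TGF-beta-induced (500 pg/mL final, 18 hours, 37 degrees C) GFP in HEPG2 cells carrying a CAGA-GFP reporter, in DMEM with 1% FBS. Well GFP was summed per cell; Activity was normalised to unstimulated and stimulated DMSO wells, then concentration-response fitting.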
TDP1 cell noCPT – qHTS for Inhibitors of human tyrosyl-DNA phosphodiesterase 1 (TDP1): qHTS in cells in absence of CPT; DT40 Tdp1-/- hTDP1 cells, no CPT, ATP luminescence, 48 h; Potency, µM (doses to about 46.2 µM), most hits filed as inhibitors; 420,000 compounds, 15% hits; AID 686978, 2013; note: nearly all actives have a fitted effect of over 55% in size
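Seeded 400 DT40-hTDP1 cells/well (vehicle DMSO, no 20 nM CPT); pinned compounds; ≥48 hr at 37 °C; CellTiter-Glo luminescence as viability measure.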
Numbers stand for hits; - = inactive; ? = inconclusive; . = no result shown; [ ] = remark or other dose. Shown are actives, neighbours in structure and some others; about 17% of the full set was active somewhere. Calls come from the whole dose curve; as a rule, active = well fitted curve in the direction sought with a large enough effect; inconclusive = small, poorly fitted or top-dose-only effect, or another doubt; inactive = no such curve, though single readings can be large; an effect the other way counts as inactive or inconclusive.

SMILES	HT1080 IDH1KD tx	HT1080NT lethal	TDP1 cell CPT	HepG2 tox	TGFb SMAD3 inh	TDP1 cell noCPT
Cc1ccc(C(=O)CCS(=O)(=O)c2ccc(Br)cc2)cc1	-	-	5.2µM	-	?	5.2µM
CCOC(=O)c1c(C)[nH]c(CCC(=O)Nc2cc(C)ccc2OC)c1C	.	.	?	-	?	16µM
NCCCN(Cc1ccccc1)c1ccc(Br)cn1	-	-	11µM	.	.	?
COC(=O)c1cc(C)ccc1/C=C1/Cc2c(C)cc(C)cc2C1=O	-	-	9.2µM	-	-	?
CC12CCC(C(=O)Nc3cc(Cl)ccc3Cl)(C/C1=N\O)C2(C)C (stereo unspecified)	-	-	-	-	-	?
C[C@@H]1CN([C@@H](C)CO)C(=O)CCCn2nncc2CO[C@H]1CN(C)C(=O)c1ccc(N2CCN(C)CC2)cc1	-	-	-	-	-	-
CCOC(=O)c1ccc(CN(Cc2ccc(F)cc2)S(=O)(=O)c2ccc(F)c(C(=O)Nc3cc(Cl)ccc3OC)c2)cc1	.	.	-	-	-	-
Cc1nn(C)c(C(=O)Nc2ccc(S(=O)(=O)NC34CC5CC(CC(C5)C3)C4)cc2)c1Br	?	?	20.6µM	-	?	23.1µM
CCSC(=Nc1ccccc1)Nc1ccccc1	-	-	-	-	-	?
COc1ccc(-c2ccc(SCC(=O)Nc3cccc(C(C)=O)c3)nn2)cc1OC	-	-	13µM	-	-	18µM
CCOc1ccc(N(C)C(=O)c2oc(=O)c3ccccc3c2-c2ccccc2)cc1	.	.	18µM	-	16µM	15µM
Cc1ccc2c(c1)c1nnc(SCC(=O)N3CCCc4ccccc43)nc1n2CC(=O)O	-	-	-	-	-	-
CCOc1ccc(S(=O)(=O)N2CCC(C(=O)Nc3ccc(C)c(S(=O)(=O)N4CCOCC4)c3)CC2)cc1	-	-	?	-	?	?
CCCc1cc(=O)[nH]c(SC(C)C(=O)N2c3ccccc3CC2C)n1 (stereo unspecified)	-	-	-	-	-	-
CCOC(=O)[C@@H]1CCN(Cc2ccccc2)C[C@H]1c1ccccc1	-	-	?	-	-	23µM
O=C(c1ccc2c3c(cccc13)CC2)C1CCCN(C(=O)c2cccnc2)C1 (stereo unspecified)	-	-	12µM	-	?	21µM
N#C/C(C(=O)N1CCCCC1)=C1\Nc2ccccc2S1	-	-	-	-	-	?
O=C(COc1coc(CN2CCN(c3ccccc3)CC2)cc1=O)Nc1ccccc1	-	-	?	-	-	-
CCc1cccc(OCC(=O)Nc2ccc(S(=O)(=O)Nc3onc(C)c3C)cc2)c1	-	-	-	-	-	-
Cc1ccc(C(=O)Nc2cccc(O)c2)cc1S(=O)(=O)N1CCCCCC1	-	-	29µM	-	?	1.2µM
Cc1ccc(NS(=O)(=O)c2csc(C(N)=O)c2)cc1C	-	-	?	-	-	21µM
CCCN(CCC)c1nc(-c2ccccc2F)nc2ccccc12	.	.	-	-	-	?
Cc1cccc(N(CC(=O)NCCSc2ccccn2)S(=O)(=O)c2ccccc2)c1	-	-	?	-	-	14.6µM
COc1ccccc1C(CNC(=O)c1cccc(S(=O)(=O)Nc2ccc(F)cc2)c1)N1CCCC1 (stereo unspecified)	-	-	?	-	-	21µM
COc1ccc(CN(Cc2ccco2)C(=O)COc2ccccc2Cl)cc1	.	.	?	-	-	23µM
COc1ccccc1C(=O)Nc1c(C(=O)N2CCN(C)CC2)oc2ccccc12	-	-	-	-	-	-
C=CCn1c(SCC(=O)N2CCC(C)CC2)nc2c([nH]c3ccccc32)c1=O	-	-	?	-	-	?
CC1(C)Cc2ccccc2C(/C(=N/O)C(N)=O)=N1	-	-	-	-	-	-
